This passage reports Inhibition results from ChEMBL document CHEMBL4513146, “CO-ADD screening of Karazin Kharkiv National University (Ukraine) compounds”.

The structures appear in SMILES notation. Potency and affinity values are given separately.

The test system of experiment [1] is Klebsiella pneumoniae. Particulars: Concentration 32 ug.mL-1;; ASSAY_TEST Inhibition of Bacterial Growth; detection method Absorption (OD600); MEDIA CAMHB; plate type 384well; NBS; CORNING #3640; time 18 hr.
For experiment [2], the system named is Candida albicans. The note with it: Concentration 32 ug.mL-1; ASSAY_TEST Inhibition of Fungal Growth; detection method Absorption (OD530).
The test system of experiment [3] is Cryptococcus neoformans. Particulars: Concentration 32 ug.mL-1; ASSAY_TEST Inhibition of Fungal Growth; detection method Resazurin; Absorption (OD600-OD570); plate type 384well; NBS; CORNING #3640.

For orientation: Inhibition means the relative decrease from the control value, in per cent. As to `COc1ccc(NC(=O)Cn2nc3c4cc(-c5ccc(F)cc5)nn4ccn3c2=O)c(OC)c1`, the values for the Inhibition in experiment [1], in experiment [2] and in experiment [3] were 14.79%, 2.08% and -15.48%, respectively.
The matching figures for `COc1ccc(N2CCN(C(=O)Cn3nc4c(Oc5ccccc5)nccn4c3=O)CC2)cc1`: 15.08%, 1.75% and -7.66%.
As to `COc1ccc(NC(=O)Cn2nc3c(N4CCCC4)nccn3c2=O)cc1`, the figures for the Inhibition in experiment [1], in experiment [2] and in experiment [3] were 6.93%, 1.38% and -6.3%, respectively.
In the case of `Cc1oc(-c2cccc(Cl)c2)nc1CSc1nc2ccccc2n2c(C)nnc12`, the Inhibition in experiment [1] is reported as 5.28%; in experiment [2], 6.15%; in experiment [3] it was -6.37%.
The matching figures for `COc1ccc(NC(=O)Cn2nc3c4cc(-c5ccc(C)c(C)c5)nn4ccn3c2=O)c(OC)c1`: -0.09%, 3.53% and -22.33%.
On the same counts, the results for `COc1cccc(Sc2nc3ccccc3n3c(=O)n(CC(=O)Nc4cccc(C#N)c4)nc23)c1` are 5.87%, 14.41% and -21.13%.
The matching figures for `COc1cccc(-c2nc(CSc3nc4ccccc4n4c(C(C)C)nnc34)c(C)o2)c1OC`: 2.62%, -0.24% and -8.54%.
With `O=C(Cn1nc2c(=O)n(-c3ccc(Br)cc3)ccn2c1=O)Nc1cc(F)ccc1F`, the Inhibition in experiment [1] was 9.16%; in experiment [2], 1.05%; in experiment [3], -5.83%.
On the same counts, the results for `Cc1ccc(-n2ccn3c(SCC#N)nnc3c2=O)cc1C` are 10.69%, 1.05% and -5.76%.
On the same counts, the results for `COc1ccc(NC(=O)Cn2nc3c(Sc4cccc(C)c4)nccn3c2=O)cc1Cl` are 5.17%, 12.08% and -20.89%.
Turning to `CCOc1ccc(-n2ccn3c(SCC(=O)c4ccc(C)cc4C)nnc3c2=O)cc1`, the Inhibition is 5.02% in experiment [1], 2.76% in experiment [2] and -5.48% in experiment [3].
The matching figures for `COc1ccc(CCn2c(=O)c3sccc3n3c(=O)n(Cc4c(F)cccc4Cl)nc23)cc1OC`: 4.92%, -1.61% and -23.43%.
`COc1cccc(NC(=O)Cn2nc3c(Oc4cccc(OC)c4)nccn3c2=O)c1`: the Inhibition in experiment [1] was 3.74%; in experiment [2], 3.44%; in experiment [3], -0.95%.
On the same counts, the results for `Cc1ccc(N(Cc2ccccc2F)S(=O)(=O)c2ccc3nncn3c2)cc1` are -0.06%, 0.13% and -11.13%.
The matching figures for `COc1cc(NC(=O)Cn2nc3c(Sc4cccc(F)c4)nccn3c2=O)cc(OC)c1`: 4.9%, 1.46% and -6.36%.
The matching figures for `O=C(Cn1nc2ccc(SCc3ccc(Cl)cc3)nn2c1=O)Nc1ccc2c(c1)CCC2`: 12.2%, 7.4% and -25.38%.
On to `COc1ccc(-c2cc3c4nn(CC(=O)Nc5ccccc5Cl)c(=O)n4ccn3n2)cc1`, for which the results for the Inhibition in experiment [1], in experiment [2] and in experiment [3] were 4.39%, 6.88% and -15.65%, respectively.
On the same counts, the results for `Cc1nnc2c(SCC(=O)Nc3ccc(C#N)cc3)nc3ccccc3n12` are 5.06%, -1.44% and -16.12%.
The matching figures for `O=C(CSc1nnc2c(=O)n(-c3ccccc3)ccn12)c1c[nH]c2ccccc12`: 19.5%, 3.09% and -9.19%.
The matching figures for `O=C(Cn1nc2c3c4c(sc3ncn2c1=O)CCCC4)N1CCc2ccccc2C1`: 9.79%, 4.18% and -11.61%.
On to `CCc1ccc(NC(=O)Cn2nc3n(Cc4ccco4)c(=O)c4sccc4n3c2=O)cc1`, for which the Inhibition in experiment [1] is on record as -2.12%; in experiment [2], 5.72%; in experiment [3] it was -17.39%.
On the same counts, the results for `COc1ccc(C(=O)CSc2nnc3c(=O)n(-c4cccc(OC)c4)ccn23)cc1` are 12.72%, 5.69% and -12.42%.
On the same counts, the results for `COc1cccc(CN(c2ccc(Cl)cc2)S(=O)(=O)c2ccc3nncn3c2)c1` are 6.15%, 2.49% and -6.94%.
The matching figures for `COc1ccc(C)cc1NC(=O)Cn1nc2cc(C)nc(Nc3ccc(F)cc3)n2c1=O`: 2.21%, 2.84% and -7.79%.
With `O=S(=O)(c1ccc2nncn2c1)N(Cc1ccccc1F)c1ccc2c(c1)OCO2`, the Inhibition in experiment [1] is on record as 9.89%; in experiment [2] it was 1.66%; in experiment [3], -6.91%.
On the same counts, the results for `Cc1ccc(-c2ccc3nn(Cc4nc(-c5ccc(Cl)cc5)no4)c(=O)n3n2)cc1C` are 7.1%, 1.35% and -12.88%.
On the same counts, the results for `COc1cccc(Oc2nccn3c(=O)n(CC(=O)Nc4ccc(Br)cc4F)nc23)c1` are 17.17%, 0.55% and -10.01%.
Consider `CCc1nnc2c(S(=O)(=O)N(Cc3ccc(C)cc3)c3ccc(C(C)C)cc3)cccn12`, for which the figures for the Inhibition in experiment [1], in experiment [2] and in experiment [3] were 10.84%, 9.31% and -8.19%, respectively.
